Sampled rows, rich in hits. Any-hit rate of the full collection: about 1.4%.
KCNH2 WT inh: qHTS for Inhibitors of KCHN2 3.1: Wildtype qHTS; AID 720551, 2013; hit rate 0.37% among 340,000; U2OS, BacMam KCNH2, thallium flux FluxOr; hits give low values; activity change, % at 1.84 µM;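 active = maximum activity change below -70%; inconclusive = maximum activity change between -70% and -50%; inactive = maximum activity change above -50%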; note: % is set by controls: 0 for no effect and ±100 for the full control effect
Target sequence (Q12809 whole entry, looked up): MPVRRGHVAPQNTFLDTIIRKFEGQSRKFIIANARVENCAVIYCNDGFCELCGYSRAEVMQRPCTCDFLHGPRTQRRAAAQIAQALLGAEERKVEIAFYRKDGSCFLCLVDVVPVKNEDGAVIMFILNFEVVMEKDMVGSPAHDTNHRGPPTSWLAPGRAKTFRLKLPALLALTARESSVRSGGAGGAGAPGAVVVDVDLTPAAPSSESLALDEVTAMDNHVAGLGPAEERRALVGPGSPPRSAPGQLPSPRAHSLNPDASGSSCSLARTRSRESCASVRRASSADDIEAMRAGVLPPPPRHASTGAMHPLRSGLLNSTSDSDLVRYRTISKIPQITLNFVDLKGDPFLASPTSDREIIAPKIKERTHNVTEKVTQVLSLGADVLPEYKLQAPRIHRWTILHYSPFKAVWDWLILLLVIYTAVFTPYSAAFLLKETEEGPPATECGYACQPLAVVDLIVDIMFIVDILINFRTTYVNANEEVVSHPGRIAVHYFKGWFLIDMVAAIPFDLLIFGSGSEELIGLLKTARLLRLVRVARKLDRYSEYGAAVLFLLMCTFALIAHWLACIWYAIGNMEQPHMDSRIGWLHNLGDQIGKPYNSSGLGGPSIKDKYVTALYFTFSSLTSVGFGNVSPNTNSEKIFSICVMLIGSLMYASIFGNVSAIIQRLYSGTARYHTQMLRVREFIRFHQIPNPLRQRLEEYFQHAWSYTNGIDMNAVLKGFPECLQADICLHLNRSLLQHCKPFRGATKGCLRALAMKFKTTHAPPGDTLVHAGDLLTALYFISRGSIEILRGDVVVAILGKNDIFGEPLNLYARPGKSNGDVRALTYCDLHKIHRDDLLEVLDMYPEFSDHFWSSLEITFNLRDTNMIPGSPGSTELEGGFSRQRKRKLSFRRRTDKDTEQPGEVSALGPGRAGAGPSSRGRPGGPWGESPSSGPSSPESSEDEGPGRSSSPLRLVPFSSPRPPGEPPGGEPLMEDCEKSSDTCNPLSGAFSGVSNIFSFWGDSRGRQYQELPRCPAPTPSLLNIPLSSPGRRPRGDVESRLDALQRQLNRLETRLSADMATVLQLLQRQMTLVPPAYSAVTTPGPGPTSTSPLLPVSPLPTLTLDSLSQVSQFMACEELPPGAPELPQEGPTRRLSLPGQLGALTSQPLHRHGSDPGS
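U2OS cells transduced with wild-type KCNH2 virus are loaded with FluxOr dye for 45 min, and thallium flux is measured in kinetic reads before and after stimulation buffer. Rate constants are normalized to DMSO controls.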
EPAC2 antagonist: qHTS for Antagonist of cAMP-regulated guanine nucleotide exchange factor 2 (EPAC2): primary screen; Rap guanine nucleotide exchange factor 4 (Homo sapiens), Q8WZA2; EPAC2 GEF exchange of Rap1B-BODIPY-GDP, fluorescence; Potency, µM (titrated, usually from 114 µM), for the others: at the highest dose activity, negative = inhibition, actives largely listed as inhibitors; hit rate 0.18% among 360,000; note: potency is the fitted concentration of half-maximal effect; % is set by controls: 0 for no effect and ±100 for the full control effect; nearly all actives have a fitted effect of over 45% in size
EPAC2 ag: qHTS for Agonist of cAMP-regulated guanine nucleotide exchange factor 4 (EPAC2): primary screen; Rap guanine nucleotide exchange factor 4 (Homo sapiens), Q8WZA2; EPAC2 activation, biochemical qHTS; response scale: 100% = 6.5 mM cAMP response; Potency, µM (highest dose often 154 µM), inactives show at the top dose activation, usual class: activators; hit rate 0.079% among 360,000; AID 720711, 2013; note: potency is the fitted concentration of half-maximal effect; nearly all actives have a fitted effect of over 50% in size
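Compounds were added across a concentration range to EPAC2 (100 nM), RAP1B-BODIPY-GDP (250 nM) and GDP (50 uM). After 5 min at room temperature, fluorescence was recorded at 5-min intervals for 30 min.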
KCNH2 3.1 block: qHTS for Inhibitors of KCHN2 3.1: Mutant qHTS. activity change, % (tested at about 1.8 µM). hit rate 0.95% among 340,000. Potassium voltage-gated channel subfamily H member 2, brain isoform KCNH2 3.1 (human). U2OS KCNH2 3.1, thallium flux FluxOr; hits give low values. AID 720553, 2013;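 active = maximum activity change below -70%; inconclusive = maximum activity change from -70% to -50%; inactive = maximum activity change above -50%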;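 note: thallium influx rate constant from kinetic fluorescence after stimulation buffer; % is set by controls: 0 for no effect and ±100 for the full control effect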
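FluxOr-based Tl+ influx in U2OS cells transduced with KCNH2 3.1 virus; rate constants normalized to DMSO controls.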
EPAC1 agonist: qHTS for Agonist of cAMP-regulated guanine nucleotide exchange factor 3 (EPAC1): primary screen; EPAC1 agonist qHTS, biochemical assay; response scale: 100% = response to 6.5 mM cAMP; Potency, µM (series often up to 154 µM), for the others: at the highest dose activation, hits mostly activators; hit rate 0.073% among 360,000; note: potency is the fitted concentration of half-maximal effect; nearly all actives have a fitted effect of over 60% in size
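Multi-concentration qHTS readout: loss of Rap1B-bound BODIPY-GDP fluorescence driven by 100 nM EPAC1 with excess GDP (50 uM), monitored kinetically at room temperature; agonist response expressed relative to 6.5 mM cAMP.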
EPAC1 antag: qHTS for Antagonist of cAMP-regulated guanine nucleotide exchange factor 3 (EPAC1): primary screen; Potency, µM (doses to about 115 µM), without a hit: top-dose activity change, negative = inhibition, usual class: inhibitors; hit rate 0.14% among 360,000; AID 720709, 2013; EPAC1 GEF assay, Rap1b-BODIPY-GDP exchange fluorescence; Rap guanine nucleotide exchange factor 3 (Homo sapiens), O95398;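 note: potency is the fitted concentration of half-maximal effect; plate controls were vehicle for no effect and positive control for full effect; nearly all actives have a fitted effect of over 50% in size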
Starred values were filed as active, the others as inactive; ? = inconclusive; · = not tested or not shown. Unless noted, calls come from the whole dose curve; as a rule, active = well fitted curve in the direction sought with a large enough effect; inconclusive = small, poorly fitted or top-dose-only effect, or another doubt; inactive = no such curve, though single readings can be large; an effect the other way counts as inactive or inconclusive.

SMILES | KCNH2 WT inh | EPAC2 antagonist | EPAC2 ag | KCNH2 3.1 block | EPAC1 agonist | EPAC1 antag
C=CCn1c(SCC(=O)O)nnc1-c1cccs1 | -6 | 3% | -2% | -20 | 1% | 6%
CCOC(=O)CC1(C)Sc2ccccc2N1S(=O)(=O)c1ccc(C)cc1 (stereo not given) | · | ? | 10% | · | 6% | -3%
O=C(COC(=O)c1ccccc1F)NNC(=O)c1ccccc1 | -7 | 2% | 0% | 11 | -7% | 4%
CN(CC1CCCN(CCc2cccc(C(F)(F)F)c2)C1)C(=O)c1ccco1 (stereo not given) | 33 | -4% | 3% | -22 | 2% | 8%
CC(=O)c1cccc(NC(=O)N2CCCC2C(=O)NC2CCCC2)c1 (stereo not given) | -14 | -4% | -5% | -2 | 3% | 4%
CC1CCN(CCCCOc2ccc(Cl)cc2)CC1 | 54 | 4% | 7% | -76* | 2% | 2%
O=C1c2ccccc2C(c2nnnn2Cc2ccccc2)N1Cc1ccc(F)cc1 (stereo not given) | · | 6% | 1% | · | -2% | -5%
COc1ccc2oc(=O)c(C(=O)Nc3cccc(C(C)=O)c3)cc2c1 | -4 | -15% | -6% | -17 | 13% | 7%
Cc1ccc(S(=O)(=O)N2CCN(CC(=O)Nc3ccc([N+](=O)[O-])cc3)CC2)cc1C | -76* | -12% | -9% | -92* | 9% | -2%
O=[N+]([O-])c1ccc(/C=C/C2=NN(c3ccccc3)C(c3ccco3)C2)cc1 (stereo not given) | ? | 2% | -1% | -100* | -14% | -16%
Cc1ccc(C(=O)NNC(=O)c2n[nH]c(=O)c3ccccc23)cc1C | 6 | -1% | -1% | -79* | -10% | ?
CSc1ccc(CN(C)CC(=O)Nc2ccc(C)cc2Br)cc1 | -148* | -9% | 13% | -153* | 12% | -18%
Cc1ccc(C)c(N2CCN(C(=S)Nc3ccc4nc(N5CCOCC5)cc(C)c4c3)CC2)c1 | -77* | 23% | -3% | -85* | -10% | 3%
CCOC(=O)C1CCN(C(=O)c2ccc3c(=O)n4nc(Nc5ccccc5OC)sc4nc3c2)CC1 | -3 | -1% | 7% | -75* | 8% | -5%
COCCn1c(-c2ccc(OC)cc2)nc2oc3cc(OC)ccc3c(=O)c2c1=O | 9 | 8% | 5% | 10 | 7% | 7%
COc1ccc(C(=O)OCc2c(-c3ccccc3)ncc3ccccc23)cc1 | -12 | 5% | 15% | -70* | -1% | -15%
COc1ccccc1N1CCN(c2ccc3c(c2)S(=O)(=O)c2cccc(C(=O)NCC4CC4)c2C3=O)CC1 | -4 | ? | 17% | -6 | -39% | 22µM*
COc1ccc(/C=C/C(=O)NCCCN2CCCCCC2)cc1 | 13 | 0% | 2% | -4 | -3% | 18%
CCCCNc1c(-c2ccc(Sc3ccc(OC)cc3)cc2)nc2cc(C)ccn12 | ? | 3% | 5% | -84* | 11% | -11%
CCOc1ncccc1C(=O)OCC(=O)c1ccc(F)cc1 | 1 | -6% | 0% | -1 | -2% | 0%
Nc1nccc(SCc2ccccc2)n1 | 0 | 1% | -3% | 10 | -10% | -14%
Cc1c(C(=O)N(C)Cc2nc3ccccc3c(=O)[nH]2)oc2ccccc12 | 0 | -4% | 2% | 4 | 4% | -3%
Cn1c(N)c(C(=O)COC(=O)c2ccccc2C(F)(F)F)c(=O)n(C)c1=O | -3 | 4% | 7% | -93* | 2% | 1%
CC(=O)c1ccc(NC(=O)CSc2nnc(-c3ccco3)c(-c3ccco3)n2)cc1 | 8 | 8% | 5% | 4 | 2% | 50µM*
Cc1cn2c(-c3cccnc3)nnc2s1 | 5 | 5% | 4% | -76* | 4% | -16%
SMILES | KCNH2 WT inh | EPAC2 antagonist | EPAC2 ag | KCNH2 3.1 block | EPAC1 agonist | EPAC1 antag
O=C(CSc1nc2ccccc2o1)N/N=C/c1ccccc1 | -3 | 19% | -2% | -12 | 0% | -23%
CN1CC=C2C(C#N)=C(N)C(C#N)(C#N)C(CCc3ccccc3)C2C1 (stereo not given) | 1 | 45µM* | 50µM* | 5 | ? | ?
Cc1ccc(C)c(C(=O)CCC(=O)Nc2ccc(N3CCN(C)CC3)cc2C)c1 | -48 | 1% | -10% | -122* | -22% | 17%
Cc1nc2c(sc(=S)n2Cc2ccco2)c(=O)n1CC(=O)Nc1cc(F)ccc1F | 19 | -3% | 7% | ? | 11% | -7%
COc1ccc(/C=C2\SC(N3CCCCC3)=NC2=O)cc1 | -12 | 7% | 6% | 9 | -9% | 2%
CCN1CCN(c2ccc(S(=O)(=O)N3CCCCC3)cc2NC(=O)c2cccc(OC(F)F)c2)CC1 | -84* | -18% | 0% | -118* | ? | -23%
O=S1(=O)CC(N2CC=CC2)CN1Cc1cn(Cc2cccc(C(F)(F)F)c2)nn1 (stereo not given) | · | 10% | 13% | · | 13% | -17%
COc1ccc(N2CCN(CCCNC(=O)CCC(=O)N3CCOc4ccc(Cl)cc43)CC2)cc1 | 36 | 0% | 4% | -80* | -6% | -2%
COc1ccc(OC)c(NC2c3ncccc3C(=O)N2Cc2ccco2)c1 (stereo not given) | 6 | -2% | 3% | -80* | 4% | -10%
CCN(CC(=O)Nc1c(F)cccc1F)C(=O)c1ccc(C(=O)c2ccccc2)cc1 | 0 | -4% | 9% | 7 | 1% | ?
Cc1cc(SCC(=O)c2cccc([N+](=O)[O-])c2)nc(=O)[nH]1 | -18 | 9% | -7% | 3 | -13% | ?
Cc1ccc(S(=O)(=O)N2CCN(Cc3ccccc3)CC2)cc1 | 0 | -2% | 13% | -3 | 4% | 1%
